Measured values: PubChem BioAssay (NCATS)
Inconclusive results are not listed. Active and inactive are the calls of the source. Calls follow the shape of the dose curve; as a rule, active = well fitted inhibition curve with a large enough effect; inconclusive = small, poorly fitted or top-dose-only effect; inactive = flat fitted curve, though single readings scatter.

How the values were obtained:
Test in all cases: Cytotoxic Profiling of Annotated Libraries Using Quantitative High-Throughput Screening (AID 1296008); also: nearly all actives have a fitted effect of over 60% in size
Conditions in all cases: Five cell lines viability, CellTiter-Glo ATP luminescence, 48-72 h; max response: active compounds read low
CRL-7250 = normal cell line; tested on: CRL-7250
How it was run: (§1)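 Cells exposed to compounds for 48 or 72 hr at 37 degrees Celsius. Viability read as ATP-coupled luminescence with CellTiter-Glo after 10 min at room temperature.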

HEK293 = tested on: HEK293
How it was run: as §1

HaCat = tested on: HaCat
How it was run: as §1

KB-3-1 = tested on: KB-3-1
How it was run: as §1

NIH3T3 = tested on: NIH3T3
How it was run: as §1

Measured: max response
% is scaled to controls: 0 for no effect and ±100 for the full control effect.

CC1(C)CC[C@]2(C(=O)OC3OC(CO)C(O)C(O)C3O)CC[C@]3(C)C(=CCC4[C@@]5(C)CC[C@H](OC6OC(C(=O)O)C(O)C(OC7OC(CO)C(O)C(O)C7O)C6O)C(C)(C)C5CC[C@]43C)C2C1 (stereo not given in full)
inactive: CRL-7250 1.42% | HEK293 1.3% | HaCat -1.22% | KB-3-1 -3.39% | NIH3T3 0.867%

CC1CCC2(OC1)OC1CC3C4CC=C5CC(O)CC(O[C@@H]6OC[C@@H](O)[C@H](O)[C@H]6O)C5(C)C4CCC3(C)C1(O)C2C (stereo not given in full)
inactive: CRL-7250 | HEK293 3.32% | HaCat 3.49% | KB-3-1 5.9% | NIH3T3 -1.3%

C=C1C[C@]23C[C@H]1CC[C@H]2[C@]1(C)CCC[C@@](C)(C(=O)O)[C@H]1[C@@H]3C(=O)O
inactive: CRL-7250 | HEK293 -6% | HaCat -5.4% | KB-3-1 0.882% | NIH3T3 2.88%

CC(C)c1cc2c(c(O)c1O)[C@@]13CCCC(C)(C)[C@@H]1[C@H](OC3=O)C2=O
inactive: CRL-7250 0.881% | HEK293 -6.57% | HaCat -2.13% | KB-3-1 -17.1% | NIH3T3 3.28%

COc1cc2c(c(OC)c1CC=C(C)C)C[C@H](c1ccc(O)cc1O)CO2
inactive: CRL-7250 -5.34% | HEK293 0.883% | HaCat | KB-3-1 | NIH3T3 0.487%

CC1=CC(=O)CC(C)(C)[C@@]1(O)CC[C@@H](C)O[C@@H]1O[C@H](CO)[C@@H](O)[C@H](O)[C@H]1O
inactive: CRL-7250 0.369% | HEK293 -2.25% | HaCat -28.9% | KB-3-1 1.23% | NIH3T3 0.984%

CC(C)CC(=O)O[C@@H]1OC=C(CO[C@@H]2O[C@H](CO)[C@@H](O)[C@H](O)[C@H]2O)[C@H]2[C@@H]3O[C@H]3[C@@](O)(CO)[C@@H]12
inactive: CRL-7250 -0.109% | HEK293 -8.14% | HaCat 1.46% | KB-3-1 6.77% | NIH3T3 2.35%

COc1cc(C2Oc3c(OC)cc(CCCO)cc3C2CO)ccc1O[C@H]1O[C@H](C)[C@@H](O)[C@H](O)[C@@H]1O (stereo not given in full)
inactive: CRL-7250 | HEK293 -0.663% | HaCat -14.3% | KB-3-1 -4.42% | NIH3T3 2.77%

CC(C)[C@H]1CC[C@@]2(O)COC(=O)[C@H]2[C@@H]1/C=C(\CO)C(=O)O
inactive: CRL-7250 -25.6% | HEK293 2.97% | HaCat -2.34% | KB-3-1 0.265% | NIH3T3 -2.01%

C/C(=C\CC[C@@H](C)[C@H]1CC(O)[C@@]2(C)C3CC[C@H]4C(C)(C)[C@@H](OC5OCC(O)C(O)C5OC5OC(CO)C(O)C(O)C5O)CC[C@@]45C[C@@]35CC(O)[C@]12C)C(=O)O (stereo not given in full)
inactive: CRL-7250 -2.5% | HEK293 0.167% | HaCat -0.726% | KB-3-1 6% | NIH3T3 -27.1%

CC(C)C(=O)OC[C@H]1O[C@H](O[C@H]2O[C@H](CO)[C@@H](O)[C@H](O)[C@H]2O)[C@H](O)[C@@H](O)[C@@H]1O
inactive: CRL-7250 -1.64% | HEK293 3.34% | HaCat 0.512% | KB-3-1 | NIH3T3 -1.4%

O=C(OC[C@@]1(O)CO[C@@H](O[C@H]2[C@H](Oc3ccc(O)cc3)O[C@H](CO)[C@@H](O)[C@@H]2O)[C@@H]1O)c1ccc(O)cc1
inactive: CRL-7250 | HEK293 -7.32% | HaCat -0.439% | KB-3-1 -1.14% | NIH3T3 -2.03%

COc1ccc2c(OC)c3ccoc3nc2c1OC
inactive: CRL-7250 -6.93% | HEK293 -25.3% | HaCat -7.51% | KB-3-1 4.27% | NIH3T3 -9.34%

CC1=CC(=O)C2C(C)(C)CCC[C@]2(C)[C@H]1CO (stereo not given in full)
inactive: CRL-7250 -14.4% | HEK293 1.55% | HaCat -11.3% | KB-3-1 2.57% | NIH3T3 2%

CC(C)=CCC/C(C)=C/CO[C@@H]1O[C@H](CO)[C@@H](OC(=O)/C=C/c2ccc(O)cc2)[C@H](O[C@@H]2O[C@@H](C)[C@H](O)[C@@H](O)[C@H]2O)[C@H]1O
inactive: CRL-7250 0.478% | HEK293 1.83% | HaCat -28.8% | KB-3-1 | NIH3T3 -7.03%

C[C@]12C=C[C@@]3(CCC4[C@](C)(CO)CCC[C@@]4(C)C3CC1)C2 (stereo not given in full)
inactive: CRL-7250 -1.08% | HEK293 -17.4% | HaCat -20.7% | KB-3-1 4.11% | NIH3T3 -6.89%

CC(C)(O)/C=C/CC(C)(O)C1C(O)CC2(C)C3CCC4C(C)(C)C(=O)CCC4(C)C3CCC12C (stereo not given)
inactive: CRL-7250 -2.19% | HEK293 1.96% | HaCat -10.7% | KB-3-1 | NIH3T3 -0.144%
